Screening results deposited in PubChem BioAssay by several laboratories.
Rows were chosen to be rich in hits. Some 0.51% of all compounds tested hit in one or more screens of this group.
E coli growth-1: E. coli growth inhibition, primary screen, OD600. Escherichia coli growth, 23 h; hits give low values. OD600 absorbance (test concentration not listed). 0.21% of 330,000 active;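 active means OD600 absorbance below the run mean of sample wells minus 3.6 SD, in any replicate, cut at about 0.56 in these data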
AddAB inh: growth inhibition of E. coli expressing H. pylori AddAB, primary screen, AddAB inhibitor project, absorbance. AID 435030, 2010. inhibition, % at 11.9 µM. 0.29% of 330,000 active; in the data active means inhibition above about 12%;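 further: 0% = vehicle wells of infected cells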
Tat export inh: E. coli Tat export inhibitors, primary screen, MC4100, TorA-mCherry reporter, fluorescence, single point; inhibition, % at 10 µM; 0.036% of 340,000 active;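 active means mean replicate inhibition at least 50% and at least half of replicates individually reaching 50%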;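 further: exported cargo escapes ClpAP degradation while cytoplasmic cargo is degraded and loses fluorescence; 0% = median of neutral control wells and 100% = median of NaSCN control wells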
E coli growth-2: E. coli V3065 growth inhibition, primary screen, counter-screen for AddAB inhibitor project, absorbance, OD600 | 0.27% of 330,000 active | 18 h | inhibition, % at 11.9 µM;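 active means inhibition above the campaign's mean inhibition across all tested compounds plus 3 SD, cut at about 9.9% in these data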;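 further: uninfected addAB+ strain grown without phage in ampicillin broth; 0% = DMSO wells and 100% = ciprofloxacin 0.95 µg/ml wells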
phage Ecoli inh: growth loss of phage-infected E. coli, primary screen, RecBCD inhibitor project, absorbance, with phage, HTS | 0.26% of 360,000 active | inhibition, % at 11.9 µM; in the data active means inhibition above about 11%
The depositor's hits bear a star; i = inactive; x = no result given; ! = repeats disagree.

SMILES	E coli growth-1	AddAB inh	Tat export inh	E coli growth-2	phage Ecoli inh
Cc1cc(=O)[nH]c(SCC(=O)Nc2ccc(Br)cc2)c1C#N	0.51*	10	-9	8	8
N=C(N)c1ccc(/C=C/c2ccc(C(=N)N)cc2O)cc1	0.66	6	76*	4	7
FC(F)(F)c1cccc(CNC(=S)Nc2ccccc2)c1	0.6	3	9	3	5
COc1ccc(C=NN2CCOCC2)cc1O	0.55*	x	x	x	x
C=CC1=C(C(=O)O)N2C(=O)C(NC(=O)C(=NOCC(=O)O)c3csc(N)n3)C2SC1 (centres undefined)	0.062*	x	x	x	x
O=C1Nc2ccc(Br)cc2C12NNc1ccccc1O2 (centres undefined)	0.43*	10	-4	6	6
Clc1cc2cccnc2c2ccccc12	0.68	3	4	2	2
NC1=C(Br)C(=O)c2ncccc2C1=O	x	x	-15	x	35*
COc1ccc2cc(C(=O)C3CCCN(C(=O)Cc4c(C)noc4C)C3)ccc2c1 (centres undefined)	0.54*	1	-2	-2	-2
COc1ccc([N+](=O)[O-])cc1NC(=O)C(C)OC(=O)C1CCCC1 (centres undefined)	0.66	0	-2	1	0
Cc1cc(Cl)c2ccc3ccccc3c2n1	0.69	0	-2	0	3
O=C(NN=Cc1ccc2c(c1)OCO2)c1ccc(Cn2cc([N+](=O)[O-])cn2)o1	0.69	x	x	x	x
COc1cc2nc(Nc3ccc(C)c(Cl)c3)nc(N)c2cc1OC	0.59	1	-15	1	3
COc1ccc2[nH]c(C)c(CCN3C(=O)OC(C)(C)C3(C)O)c2c1 (centres undefined)	0.63*	-3	-6	2	2
O=C(Nc1nnc(-c2ccco2)o1)c1ccc(Cl)cc1	0.44*	9	2	3	-2
COc1cc(C=Nn2c(-c3ccccc3)n[nH]c2=S)ccc1O	0.69	x	x	x	x
C[C@@H](CN1CCC[C@H]1CN1C(N)=NC[C@@H]1Cc1ccccc1)N1C[C@@H](Cc2ccccc2)N(CCc2ccc(Cl)c(Cl)c2)C1=N	x	7	66*	6	x
CCCCCCCCCCCCCCCC[n+]1ccc(C(N)=O)cc1	0.32*	-1	51*	-3	5
COc1ccc(S(=O)(=O)N2CCC(C(=O)NCCc3ccc(OC)c(OC)c3)CC2)cc1	x	x	x	x	1
O=C(Nc1cccc([N+](=O)[O-])c1)c1cccc(C(=O)Nc2cccc([N+](=O)[O-])c2)c1	x	-2	-4	-3	2
O=C(Cn1c2ccccc2c(=O)c2ccccc21)NN=Cc1cc([N+](=O)[O-])ccc1N1CCCCCC1	0.77	x	x	x	x
COc1cc(C)c2occ(C(C)=NO)c2c1	0.66	x	x	x	x
Cc1ccc(Nc2c(-c3ccccn3)nc3cccc(C)n23)cc1	0.28*	0	-31	3	6
N#Cc1ccc(-c2ccc(C3Nc4ccccc4C(=O)N3O)o2)cc1 (centres undefined)	0.69	8	-7	6	8
O=C(Cn1cnc2ccccc21)NN=Cc1ccccc1	0.64	x	x	x	x
SMILES	E coli growth-1	AddAB inh	Tat export inh	E coli growth-2	phage Ecoli inh
CCCCCCCCCCCCCCCC[n+]1ccc(/C=N/O)cc1	x	0	-12	0	3
Cc1ccc(N(CC(=O)NN=Cc2ccc(OC3CSC3)cc2)S(=O)(=O)c2ccccc2)cc1	0.71	x	x	x	x
CN1C(=c2sc(=C3C(=O)N(c4ccccc4)NC3=Nc3ccccc3)n(C)c2=O)C(C)(C)c2ccccc21	0.74	x	x	x	x
CCc1ccc(NC(=O)C(=O)NN=C(C)CC(=O)NCCOC)cc1	0.67	x	x	x	x
COc1ccc(OC)c(NC(=O)Nc2cccc3ccccc23)c1	0.7	10	-4	16*	2
O=C1c2ccccc2C(=O)N1CCCc1cn(CC2CCC(C3CCC(Cn4cc(CCCN5C(=O)c6ccccc6C5=O)nn4)O3)O2)nn1 (centres undefined)	0.67	x	x	x	x
Cc1ccc(C(C[N+](=O)[O-])c2c(-c3ccccc3O)[nH][nH]c2=O)cc1 (centres undefined)	0.52*	8	-30	0	5
O=C(Nc1cccc(Cl)c1)Nc1nccs1	0.54*	1	-8	-1	2
CC1CN(C(C)CO)C(=O)c2cc(NC(=O)Cn3cnnn3)ccc2OC1CN(C)C(=O)Nc1ccc(C(F)(F)F)cc1 (centres undefined)	0.61	x	x	x	x
CCCCCCCCCn1c2c(c(=N)c3c1CCC3)CCCC2	0.43*	x	30	x	x
O=C(COc1c(Br)cc(Br)c2cccnc12)N1CCCCC1	0.7	-4	-11	-6	-5
CN(C)c1ccc(/C=C/c2ccc3ccccc3[n+]2C)cc1	0.29*	28*	i	18*	7
O=C(NCc1ccc(Cl)cc1)C1CCN(S(=O)(=O)c2cccc3nonc23)CC1	0.53*	4	-1	0	0
CC(Cc1ccccc1)=NNC(=O)CCCCCC(=O)NN=C(C)Cc1ccccc1	0.73	x	x	x	x
O=C(C=CNc1ccc(F)cc1)c1cccs1	0.72	x	x	x	x
COC(=O)C1CC1C(NC(=O)c1cnccn1)c1ccccc1 (centres undefined)	0.66	x	x	x	x
CCOC(=O)N/N=C/C(Cl)=C/c1ccccc1	x	9	5	13*	2
O=[N+]([O-])c1cc(C(F)(F)F)ccc1N1CCN(S(=O)(=O)c2ccc3ccccc3c2)CC1	0.54*	3	-1	0	-2
CCCCCCCC[n+]1cccc2c3ccccc3ccc21	0.48*	3	9	2	7
Oc1c(Br)cc(Br)cc1/C=N/NC(=S)N[C@H]1CC2C=CC1C2 (some centres undefined)	x	12	-9	10*	9
Cc1[nH]cnc1C(=O)NN=Cc1ccc([N+](=O)[O-])s1	0.41*	x	x	x	x
CN1C(=O)C(N=Nc2ccc([N+](=O)[O-])cc2)SC1=S (centres undefined)	0.45*	x	6	x	-3
c1cncc(CNc2ccc3c(c2)OCO3)c1	0.69	3	-12	0	0
COC(=O)C(NCc1cccc(CNC(C(=O)OC)c2ccccc2)c1)c1ccccc1 (centres undefined)	0.69	x	x	x	x
CN1CCN(C(=O)C2=C[C@@H](c3ccccc3)C[C@@H](OCc3ccc(CO)cc3)O2)CC1	x	0	-11	-2	1
O=C(c1cc(O)c(O)c([N+](=O)[O-])c1)c1ccccc1F	0.7	-1	57*	-1	3
